Experimental data published in PubChem BioAssay (NCI).
About 83,000 compounds went through this panel and 20% of them were active in at least one assay; those are over-represented in the sample as a whole.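 The test compound was applied at a single concentration to cells in 96-well plates for 48 hours, and percent growth was recorded.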 Active and inactive are the calls of the source.

These compounds were tested on A498 renal (assay: NCI-60 one-dose screen, 48 h (100 = growth as untreated, 0 = no growth, -100 = all killed)). Conditions: 10 µM unless noted.
Description: Growth inhibition of the A498 human tumor cell line is measured as a screen for anti-cancer activity. Cells are grown in 96 well plates and exposed to the test compound for 48 hours. Compounds are tested at a single concentration, which is 10^-5 M for most compounds. The reported endpoint is percent growth (GI% or GIPRCNT), where numbers from 0 - 100% represent growth inhibition, and numbers from -100% - 0 represent cell death. For example, a value of 40 represents 60% growth inhibition. A value of 0 means no net growth occurred over the course of the experiment. A value of -40 indicates 40% of cells at the beginning of the experiment died by the end of the experiment. A value of -100 means all cells are dead at the end of the experiment.
NCI-60 Human Tumor Cell Lines Screen was performed using the standard one-dose NCI protocol, which is described in more detail at https://dtp.cancer.gov/discovery_development/nci-60/default.htm.
Compounds with GIPRCNT values below 10 were considered active. Activity score was based on GIPRCNT using the following formula: […]
Score is 0 for GIPRCNT values of 100 or above, 50 for GIPRCNT values of 0, and 100 for GIPRCNT values of -100.
CSc1ccccc1C#C/C=C\C#Cc1ccccc1N1CCCC1=O was tested, and the growth was 55.3% (inactive). For O=C(CCCn1c(=O)c2sc3ccccc3c2n2nnc(-c3ccccc3)c12)NCCc1cnc[nH]1, the growth was 95.6% (inactive). CC(=O)/C=C/c1cc2cc(Cl)ccc2[nH]c1=O was tested, and the growth was 90.2% (inactive). In the case of O=C(CSc1nc(-c2ccc(Cl)cc2)cn1-c1ccc(Cl)cc1)c1ccc(Br)cc1, the growth is reported as 93.8% (inactive). With CC(=O)Nc1nc(C(=O)N2N=C(C)/C(=C/c3cccs3)C2=O)cs1 the growth was 115% (inactive). With Nc1cc2c(cc1N)-c1cc(N)c(N)cc1C2 the growth was 63.5% (inactive). For Cc1nn(-c2ccc(Cl)cc2)c(=O)n1CCOc1ccccc1Cl, the growth was 103% (inactive). CCN(CC)S(=O)(=O)c1ccc2[nH]c(=O)cc(C(=O)Nc3ccc(OC)cc3OC)c2c1 was tested, and the growth was 146% (inactive). For CSc1ccccc1C#C/C=C\C#Cc1ccccc1N1CCCCC1=O, the growth was 107% (inactive). With COC(=O)[C@H]1[C@H](OC)[C@@H](OC(=O)/C=C/c2ccncc2)CC2CN3CCc4c([nH]c5cc(OC)ccc45)[C@@H]3C[C@@H]21 (stereo not given in full) the growth was 31.5% (inactive). For O=c1oc2cc(OS(=O)(=O)c3ccc(F)cc3)ccc2c2c1CCCCC2, the growth was 83.4% (inactive). In the case of CCCC1OC(c2ccc(C(C)C)cc2)OCC1CC (stereo not given), the growth is reported as 94.4% (inactive). For O=C(C[N+](=O)[O-])c1ccc(Cl)cc1, the growth was 108% (inactive). Cc1cc(C)c(NC(=O)c2sc3nc4c(cc3c2N)CN(Cc2ccccc2)CC4)c(C)c1 was tested, and the growth was 1.87% (active). In the case of Cc1ccc(-c2csc3nc(C)c(CCCl)c(=O)n23)cc1, the growth is reported as 104% (inactive). O=C1CCCCN1CCCCC#Cc1ccccc1C#Cc1ccc([N+](=O)[O-])cc1 was tested, and the growth was 59.7% (inactive). For Cc1ccc(Nc2ncnc3c2sc2ncccc23)cc1, the growth was 67% (inactive). In the case of COc1ccc(/C=C2\Oc3cc(OCCN4CCCC4)ccc3C2=O)c(OC)c1, the growth is reported as 88.5% (inactive). In the case of Clc1ccc(/C=C/c2nc(N3CCOCC3)c3nc(Cl)c(Cl)cc3n2)cc1, the growth is reported as 106% (inactive). In the case of CN(C)c1ncc(-c2ccc(C(F)(F)F)cc2)c(NC2CCCCCC2)n1, the growth is reported as 81.2% (inactive). For CC(=O)Nc1ccc(S(=O)(=O)N2C(=O)CCC2C(=O)Nc2ccccc2)cc1 (stereo not given), the growth was 2.01% (active). With CCC(c1ccc(OC)cc1)C(CC)c1ccc(O)c(CN2CCCC2)c1 (stereo not given) the growth was -5.74% (active). For O=C(/C=C/CN1CCOCC1)Nc1cc2c(Nc3ccc(F)c(Cl)c3F)ncnc2cc1OCCOC(F)F, the growth was -5.14% (active). CC(CCc1ccccc1)NC(=O)c1n[nH]c(=O)c2ccccc12 (stereo not given) was tested, and the growth was 98.4% (inactive). OCc1c(-c2ccccc2)nc2sccn12 was tested, and the growth was 95.9% (inactive). In the case of CCN1C(=O)/C(=c2\sc3n(c2=O)C2C(NN=3)N(CC)C(=S)N2CC)c2ccccc21 (stereo not given), the growth is reported as 91.5% (inactive). For O=C(N/N=C/c1c(Cl)cccc1Cl)c1ccccc1Nc1ccnc(C(F)(F)F)c1, the growth was 73.6% (inactive). In the case of COC(=O)CCCCCCN=Cc1c(O)c(O)c(C(C)C)c2cc(C)c(-c3c(C)cc4c(C(C)C)c(O)c(O)c(C=NCCCCCCC(=O)OC)c4c3O)c(O)c12, the growth is reported as 46.1% (inactive). For O=C1CCC(=O)N1Cc1ccccc1, the growth was 85.8% (inactive). For C=C1C(=O)O[C@H]2[C@H](O)[C@@H](C)CCC/C(C)=C/CC[C@@]3(C)O[C@@H]3C[C@@H]12, the growth was 91.8% (inactive). CC(C)N(Cc1ccc(CN(C(=O)CCl)C(C)C)cc1)C(=O)CCl was tested, and the growth was 88.2% (inactive). For Cc1ccc2nc(-c3c(CCCO)noc3N)[nH]c(=O)c2c1, the growth was 104% (inactive). With O=C(c1ccccc1)C(Cl)C(Cl)c1ccccc1 (stereo not given) the growth was 103% (inactive). With COc1cc(/C=C2\CCCC3=C2N=C2SC(C)=NN2C3c2cc(OC)c(OC)c(OC)c2)cc(OC)c1OC (stereo not given) the growth was -0.731% (active). With Cc1cc2c(C(C)C)c(O)c(O)c(C=NCCCCC(=O)O)c2c(O)c1-c1c(C)cc2c(C(C)C)c(O)c(O)c(C=NCCCCC(=O)O)c2c1O the growth was 56.3% (inactive). For COc1ccc(NC(=S)/N=c2\oc3c(OC)cccc3cc2-c2cc3ccccc3[nH]2)cc1, the growth was 87.9% (inactive). NC(=S)NN=C1CCCCC1 was tested, and the growth was 87% (inactive). For CCN1C(=O)N(CC)C2C1NN=c1s/c(=C3\C(=O)N(C4CCCC4)c4ccccc43)c(=O)n12 (stereo not given), the growth was -25.9% (active). For O=c1c2cccc3c(Nc4ccc(F)cc4)ccc(c32)c2nc3ccccc3n12, the growth was 66.2% (inactive). With CC(C)(C)OC(=O)N[C@@H](Cc1ccccc1)C(=O)N(Cc1ccccc1)C1(C(=O)NCc2ccccc2)CCN(Cc2ccccc2)CC1 the growth was 8.13% (active).
